Results as given in the supplement of paper PMC10849652.
Targets with a hit are over-represented here; the source holds about 7,900 in all. About 0.6% of all pairs of compound and target were hits.

How the values were obtained:
Test in all cases: log2 fold change, soluble protein after heating vs DMSO (PISA); higher = thermal stabilisation; K562 cells, 10 uM, 30 min; active = over 0.2 and 3.5 SD of the protein, either way, in both replicates (recomputed)
IRAK-1-4 Inhibitor I = compound: C1COCCN1CCN2C3=CC=CC=C3N=C2NC(=O)C4=CC(=CC=C4)[N+](=O)[O-] [IRAK-1-4 Inhibitor I]
Method in brief: (§1)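 Soluble protein was quantified by TMTpro 16plex LC-MS/MS after channel sums were equalised. It was obtained as the supernatant after 21,000xg for 90 min from pooled aliquots of K562 cells (2×10^6 cells/mL, 10 μM compound, 30 min) heated for 3 min across 48°C-58°C and extracted in PBS with 0.5% NP-40 at 4°C. Thermal stability values are relative to control samples and come from duplicates. They are given as log2 fold changes.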

ibrutinib = compound: C=CC(=O)N1CCC[C@@H](n2nc(-c3ccc(Oc4ccccc4)cc3)c3c(N)ncnc32)C1 [ibrutinib]
Method in brief: as §1

[1] = compound: CC(=O)c1cnc2ccc(-c3cc(Cl)c(O)c(Cl)c3)nc2c1N[C@H]1CC[C@H](CN(C)C)CC1
Method in brief: as §1

ralimetinib = compound: CC(C)(C)Cn1c(N)nc2ccc(-c3[nH]c(C(C)(C)C)nc3-c3ccc(F)cc3)nc21 [ralimetinib]
Method in brief: as §1

[2] = compound: CC(C)(O)CC(=O)NCCn1ccc2ncnc(Nc3ccc(Oc4cccc(C(F)(F)F)c4)c(Cl)c3)c21
Method in brief: as §1

[3] = compound: CC(C)C1=C2N=C(C=C(N2N=C1)NCC3=CC=CC=C3)NCCCCCCN
Method in brief: as §1

[4] = compound: CC(C)C[C@@H](C=O)NC(=O)[C@H](CC(C)C)NC(=O)[C@H](CC(C)C)NC(=O)OCc1ccccc1
Method in brief: as §1

pinometostat = compound: CC(C)N(C[C@H]1O[C@@H](n2cnc3c(N)ncnc32)[C@H](O)[C@@H]1O)[C@H]1C[C@@H](CCc2nc3cc(C(C)(C)C)ccc3[nH]2)C1 [pinometostat]
Method in brief: as §1

[5] = compound: CC1=C(C(CC(=O)N1)C2=CC=C(C=C2)C(F)(F)F)C(=O)NC3=C(C=C4C(=C3)C=NN4)F
Method in brief: as §1

[6] = compound: CC1=C(C2=C(C=C1)C(=O)C3=CC=CC=C3N2CCCN)C
Method in brief: as §1

Sequence of UniProt Q86W56 (Q86W56 whole entry, looked up): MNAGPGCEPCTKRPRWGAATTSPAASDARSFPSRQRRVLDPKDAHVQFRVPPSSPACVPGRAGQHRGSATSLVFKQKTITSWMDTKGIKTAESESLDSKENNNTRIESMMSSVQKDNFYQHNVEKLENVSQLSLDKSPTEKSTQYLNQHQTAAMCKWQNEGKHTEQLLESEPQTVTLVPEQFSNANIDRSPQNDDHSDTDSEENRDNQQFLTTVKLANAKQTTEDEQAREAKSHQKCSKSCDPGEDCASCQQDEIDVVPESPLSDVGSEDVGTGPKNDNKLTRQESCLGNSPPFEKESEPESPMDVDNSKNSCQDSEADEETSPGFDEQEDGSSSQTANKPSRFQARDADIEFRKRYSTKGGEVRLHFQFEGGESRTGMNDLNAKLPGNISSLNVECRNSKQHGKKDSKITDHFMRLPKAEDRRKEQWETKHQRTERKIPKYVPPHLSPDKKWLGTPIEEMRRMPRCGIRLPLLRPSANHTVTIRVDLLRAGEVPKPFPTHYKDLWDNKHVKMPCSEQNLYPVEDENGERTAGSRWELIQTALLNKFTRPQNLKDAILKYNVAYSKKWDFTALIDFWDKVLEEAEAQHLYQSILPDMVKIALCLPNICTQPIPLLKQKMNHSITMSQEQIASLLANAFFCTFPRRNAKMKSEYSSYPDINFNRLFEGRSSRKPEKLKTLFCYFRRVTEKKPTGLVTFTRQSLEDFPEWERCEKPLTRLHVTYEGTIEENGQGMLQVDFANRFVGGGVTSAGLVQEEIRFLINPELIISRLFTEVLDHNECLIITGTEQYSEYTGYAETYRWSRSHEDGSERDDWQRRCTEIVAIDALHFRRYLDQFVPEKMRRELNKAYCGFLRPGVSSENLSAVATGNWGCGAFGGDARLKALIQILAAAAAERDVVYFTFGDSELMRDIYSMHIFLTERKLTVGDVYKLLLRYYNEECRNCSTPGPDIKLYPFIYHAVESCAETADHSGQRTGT
Sequence of UniProt Q99541 (Q99541 whole entry, looked up): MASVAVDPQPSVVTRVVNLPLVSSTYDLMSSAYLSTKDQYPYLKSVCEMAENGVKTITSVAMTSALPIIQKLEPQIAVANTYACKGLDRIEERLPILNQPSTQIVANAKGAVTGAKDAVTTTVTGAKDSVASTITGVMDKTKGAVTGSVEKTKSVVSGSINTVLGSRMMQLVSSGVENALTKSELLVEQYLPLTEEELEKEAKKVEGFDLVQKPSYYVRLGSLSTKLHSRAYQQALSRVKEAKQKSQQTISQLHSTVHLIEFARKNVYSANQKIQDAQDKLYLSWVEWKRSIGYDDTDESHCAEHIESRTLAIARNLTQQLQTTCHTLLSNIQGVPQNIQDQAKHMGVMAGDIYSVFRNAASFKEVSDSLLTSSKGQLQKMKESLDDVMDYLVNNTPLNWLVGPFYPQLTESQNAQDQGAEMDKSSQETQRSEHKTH
Sequence of UniProt Q13523 (Q13523 whole entry, looked up): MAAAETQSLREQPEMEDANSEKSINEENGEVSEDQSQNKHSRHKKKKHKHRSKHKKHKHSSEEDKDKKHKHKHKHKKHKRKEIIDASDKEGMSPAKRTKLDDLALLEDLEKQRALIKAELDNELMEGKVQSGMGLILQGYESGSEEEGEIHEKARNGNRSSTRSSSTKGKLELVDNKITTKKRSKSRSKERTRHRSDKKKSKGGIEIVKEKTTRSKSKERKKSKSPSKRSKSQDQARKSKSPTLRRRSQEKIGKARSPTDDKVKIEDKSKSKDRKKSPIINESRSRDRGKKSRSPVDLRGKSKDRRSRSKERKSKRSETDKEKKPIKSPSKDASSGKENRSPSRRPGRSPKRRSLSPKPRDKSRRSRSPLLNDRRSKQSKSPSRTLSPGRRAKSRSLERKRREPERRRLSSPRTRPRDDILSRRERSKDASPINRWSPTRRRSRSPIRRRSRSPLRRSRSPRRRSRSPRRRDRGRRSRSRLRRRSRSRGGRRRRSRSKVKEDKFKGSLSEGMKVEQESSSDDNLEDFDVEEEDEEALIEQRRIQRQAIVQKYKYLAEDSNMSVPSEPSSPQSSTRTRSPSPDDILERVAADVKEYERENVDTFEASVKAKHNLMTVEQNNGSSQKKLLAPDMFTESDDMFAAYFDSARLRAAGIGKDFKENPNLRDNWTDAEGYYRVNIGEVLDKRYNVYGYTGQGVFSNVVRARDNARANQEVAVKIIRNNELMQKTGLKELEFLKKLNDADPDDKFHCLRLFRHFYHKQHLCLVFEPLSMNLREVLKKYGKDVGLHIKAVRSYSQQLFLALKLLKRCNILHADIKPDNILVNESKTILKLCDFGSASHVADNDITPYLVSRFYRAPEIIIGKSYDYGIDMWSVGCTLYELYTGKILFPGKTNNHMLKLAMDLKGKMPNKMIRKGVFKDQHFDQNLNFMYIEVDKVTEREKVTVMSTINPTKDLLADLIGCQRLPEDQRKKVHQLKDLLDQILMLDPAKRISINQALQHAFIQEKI
Sequence of UniProt Q9H5K3 (Q9H5K3 whole entry, looked up): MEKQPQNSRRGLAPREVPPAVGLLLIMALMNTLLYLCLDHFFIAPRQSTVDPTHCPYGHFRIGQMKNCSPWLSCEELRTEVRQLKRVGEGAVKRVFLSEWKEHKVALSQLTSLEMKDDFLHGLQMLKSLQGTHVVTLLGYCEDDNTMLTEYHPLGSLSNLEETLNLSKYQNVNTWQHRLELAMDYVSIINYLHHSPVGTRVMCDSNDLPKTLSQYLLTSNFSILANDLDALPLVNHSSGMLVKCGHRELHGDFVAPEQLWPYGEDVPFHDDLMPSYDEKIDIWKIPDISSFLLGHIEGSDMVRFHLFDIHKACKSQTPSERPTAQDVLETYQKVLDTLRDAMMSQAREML
Sequence of UniProt Q5VU43 (Q5VU43 whole entry, looked up): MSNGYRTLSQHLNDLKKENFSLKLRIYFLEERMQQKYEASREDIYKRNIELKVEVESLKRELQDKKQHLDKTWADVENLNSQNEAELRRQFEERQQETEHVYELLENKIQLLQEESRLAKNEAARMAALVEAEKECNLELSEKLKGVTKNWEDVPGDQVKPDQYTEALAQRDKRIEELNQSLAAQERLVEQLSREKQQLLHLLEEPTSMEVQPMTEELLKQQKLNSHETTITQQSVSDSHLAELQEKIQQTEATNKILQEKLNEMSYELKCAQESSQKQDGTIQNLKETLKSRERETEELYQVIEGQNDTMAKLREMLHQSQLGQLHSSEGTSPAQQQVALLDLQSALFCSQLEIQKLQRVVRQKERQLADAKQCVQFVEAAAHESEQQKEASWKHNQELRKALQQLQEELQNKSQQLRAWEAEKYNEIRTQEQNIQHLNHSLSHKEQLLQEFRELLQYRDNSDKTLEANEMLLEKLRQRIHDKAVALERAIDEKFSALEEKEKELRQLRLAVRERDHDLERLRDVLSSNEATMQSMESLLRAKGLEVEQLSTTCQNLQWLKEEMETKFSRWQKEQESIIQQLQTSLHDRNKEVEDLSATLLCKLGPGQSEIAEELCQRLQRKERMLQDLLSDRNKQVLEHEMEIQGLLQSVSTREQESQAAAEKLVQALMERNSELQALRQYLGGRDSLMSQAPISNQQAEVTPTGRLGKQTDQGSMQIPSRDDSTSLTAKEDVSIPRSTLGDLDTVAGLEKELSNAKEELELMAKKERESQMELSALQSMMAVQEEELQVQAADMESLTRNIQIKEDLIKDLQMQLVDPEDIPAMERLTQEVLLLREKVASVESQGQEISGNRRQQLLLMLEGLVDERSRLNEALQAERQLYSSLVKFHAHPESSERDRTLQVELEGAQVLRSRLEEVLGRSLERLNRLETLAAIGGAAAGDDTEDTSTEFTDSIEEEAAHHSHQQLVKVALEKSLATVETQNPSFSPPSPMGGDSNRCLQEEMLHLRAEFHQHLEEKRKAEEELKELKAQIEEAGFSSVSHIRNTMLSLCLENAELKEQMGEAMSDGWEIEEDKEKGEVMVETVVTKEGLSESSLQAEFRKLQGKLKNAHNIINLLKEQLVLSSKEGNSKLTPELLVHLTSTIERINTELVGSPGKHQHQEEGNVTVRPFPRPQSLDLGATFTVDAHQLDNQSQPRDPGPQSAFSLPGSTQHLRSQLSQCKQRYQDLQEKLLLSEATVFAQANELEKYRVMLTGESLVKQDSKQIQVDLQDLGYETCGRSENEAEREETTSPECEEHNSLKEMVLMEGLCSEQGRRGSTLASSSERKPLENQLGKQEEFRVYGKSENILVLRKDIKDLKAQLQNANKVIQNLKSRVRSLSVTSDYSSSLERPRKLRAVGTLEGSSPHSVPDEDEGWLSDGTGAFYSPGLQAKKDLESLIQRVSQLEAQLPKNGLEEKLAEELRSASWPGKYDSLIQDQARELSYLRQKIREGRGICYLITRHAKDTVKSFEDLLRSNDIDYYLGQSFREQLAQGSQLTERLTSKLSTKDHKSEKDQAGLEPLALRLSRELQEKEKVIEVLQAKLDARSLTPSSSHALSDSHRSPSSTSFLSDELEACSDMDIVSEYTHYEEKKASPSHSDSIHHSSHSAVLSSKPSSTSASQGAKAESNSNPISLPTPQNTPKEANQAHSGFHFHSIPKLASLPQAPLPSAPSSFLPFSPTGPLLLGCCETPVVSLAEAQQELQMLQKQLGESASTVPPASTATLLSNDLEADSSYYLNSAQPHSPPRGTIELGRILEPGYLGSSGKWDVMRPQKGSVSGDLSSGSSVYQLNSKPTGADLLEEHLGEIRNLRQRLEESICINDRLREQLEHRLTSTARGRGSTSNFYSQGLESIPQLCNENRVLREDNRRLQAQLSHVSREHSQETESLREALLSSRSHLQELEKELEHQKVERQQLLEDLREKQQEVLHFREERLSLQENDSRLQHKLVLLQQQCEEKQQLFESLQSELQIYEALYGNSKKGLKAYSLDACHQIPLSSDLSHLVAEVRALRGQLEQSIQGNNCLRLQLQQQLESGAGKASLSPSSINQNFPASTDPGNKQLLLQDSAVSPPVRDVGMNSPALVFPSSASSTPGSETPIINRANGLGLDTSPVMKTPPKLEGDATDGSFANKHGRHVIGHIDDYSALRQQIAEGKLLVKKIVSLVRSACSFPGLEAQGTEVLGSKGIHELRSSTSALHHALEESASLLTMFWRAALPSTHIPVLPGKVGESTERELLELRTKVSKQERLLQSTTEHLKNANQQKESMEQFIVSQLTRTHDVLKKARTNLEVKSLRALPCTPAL

Row | Target | log2 fold change (IRAK-1-4 Inhibitor I) | log2 fold change (ibrutinib) | log2 fold change [1] | log2 fold change (ralimetinib) | log2 fold change [2] | log2 fold change [3] | log2 fold change [4] | log2 fold change (pinometostat) | log2 fold change [5] | log2 fold change [6]
1 | PLIN2 (UniProt Q99541) | 0.058 (inactive) | 0.055 (inactive) | 0.005 (inactive) | -0.065 (inactive) | -0.083 (inactive) | -1.11 (active) | -0.014 (inactive) | 0.007 (inactive) | -0.031 (inactive) | -0.022 (inactive)
2 | PDCD6 (UniProt O75340) | 0.021 (inactive) | -0.05 (inactive) | -0.029 (inactive) | -0.048 (inactive) | -0.097 (inactive) | -0.156 (inactive) | 0.018 (inactive) | 0.005 (inactive) | 0.014 (inactive) | -0.034 (inactive)
3 | PDE4DIP isoform 4 (UniProt Q5VU43) | -0.006 (inactive) | 0.001 (inactive) | 0.045 (inactive) | 0.011 (inactive) | -0.08 (inactive) | 0.035 (inactive) | 0.087 (inactive) | -0.05 (inactive) | 0.069 (inactive) | 0.088 (inactive)
4 | PRPF3 (UniProt O43395) | -0.018 (inactive) | -0.038 (inactive) | -0.179 (inactive) | -0.008 (inactive) | -0.055 (inactive) | -0.205 (inactive) | -0.001 (inactive) | 0 (inactive) | 0 (inactive) | -0.2 (inactive)
5 | PNPLA8 (UniProt Q9NP80) | -0.022 (inactive) | -0.049 (inactive) | 0.151 (inactive) | -0.005 (inactive) | -0.071 (inactive) | -0.06 (inactive) | 0.003 (inactive) | 0.064 (inactive) | -0.008 (inactive) | 0.043 (inactive)
6 | POLR3B (UniProt Q9NW08) | -0.121 (inactive) | -0.048 (inactive) | 0.044 (inactive) | 0.052 (inactive) | -0.116 (inactive) | -0.183 (inactive) | 0.055 (inactive) | 0.115 (inactive) | -0.035 (inactive) | 0.297 (active)
7 | PIP4P2 (UniProt Q8N4L2) | -0.027 (inactive) | 0 (inactive) | -0.028 (inactive) | 0.005 (inactive) | 0.142 (inactive) | -0.624 (active) | 0.011 (inactive) | 0.012 (inactive) | 0.028 (inactive) | 0.033 (inactive)
8 | PTK2B (UniProt Q14289) | -0.095 (inactive) | -0.257 (inactive) | -0.018 (inactive) | 0.178 (inactive) | -0.026 (inactive) | -0.244 (inactive) | 0.052 (inactive) | 0.004 (inactive) | -0.014 (inactive) | 0.061 (inactive)
9 | PIGT (UniProt Q969N2) | -0.016 (inactive) | 0.01 (inactive) | -0.009 (inactive) | 0.022 (inactive) | -0.067 (inactive) | -0.089 (inactive) | 0.002 (inactive) | 0.045 (inactive) | 0.018 (inactive) | 0.01 (inactive)
10 | PLD3 (UniProt Q8IV08) | 0.022 (inactive) | -0.031 (inactive) | -0.042 (inactive) | -0.039 (inactive) | -0.022 (inactive) | -0.079 (inactive) | 0.05 (inactive) | -0.005 (inactive) | 0.003 (inactive) | -0.023 (inactive)
11 | PARG (UniProt Q86W56) | -0.047 (inactive) | -0.022 (inactive) | -0.124 (inactive) | 0.045 (inactive) | -0.075 (inactive) | -0.203 (inactive) | 0.043 (inactive) | 0.059 (inactive) | 0.001 (inactive) | 0.331 (active)
12 | PRKCQ (UniProt Q04759) | 0.004 (inactive) | -0.026 (inactive) | -2.02 (active) | -0.02 (inactive) | -0.037 (inactive) | -0.103 (inactive) | -0.011 (inactive) | 0.028 (inactive) | 0.024 (inactive) | 0.018 (inactive)
13 | POGLUT1 (UniProt Q8NBL1) | -0.032 (inactive) | -0.03 (inactive) | -0.047 (inactive) | 0.162 (inactive) | 0.058 (inactive) | 0.055 (inactive) | -0.106 (inactive) | 0.026 (inactive) | 0.009 (inactive) | 0.016 (inactive)
14 | PUF60 (UniProt Q9UHX1) | -0.11 (inactive) | -0.018 (inactive) | -0.352 (active) | 0.049 (inactive) | -0.016 (inactive) | -0.235 (active) | -0.003 (inactive) | -0.016 (inactive) | 0.001 (inactive) | 0.016 (inactive)
15 | PIK3CB (UniProt P42338) | -0.051 (inactive) | -0.049 (inactive) | 0.082 (inactive) | 0.013 (inactive) | -0.082 (inactive) | -0.082 (inactive) | 0.02 (inactive) | -0.069 (inactive) | -0.026 (inactive) | 0.041 (inactive)
16 | PTGFRN (UniProt Q9P2B2) | 0.009 (inactive) | 0.06 (inactive) | -0.111 (inactive) | -0.029 (inactive) | -0.026 (inactive) | 0.222 (active) | 0.07 (inactive) | 0.002 (inactive) | 0.006 (inactive) | 0.028 (inactive)
17 | PDPK1 (UniProt O15530) | 0.019 (inactive) | -0.043 (inactive) | -0.346 (active) | -0.067 (inactive) | -0.087 (inactive) | -0.134 (inactive) | 0.015 (inactive) | 0.001 (inactive) | 0.035 (inactive) | 0.027 (inactive)

Row | Target | log2 fold change (IRAK-1-4 Inhibitor I) | log2 fold change (ibrutinib) | log2 fold change [1] | log2 fold change (ralimetinib) | log2 fold change [2] | log2 fold change [3] | log2 fold change [4] | log2 fold change (pinometostat) | log2 fold change [5] | log2 fold change [6]
18 | POLR2A (UniProt P24928) | -0.029 (inactive) | 0.054 (inactive) | 0.342 (active) | 0.011 (inactive) | -0.065 (inactive) | 0.19 (inactive) | 0.005 (inactive) | -0.004 (inactive) | -0.046 (inactive) | 0.033 (inactive)
19 | POM121 (UniProt Q96HA1) | -0.022 (inactive) | 0.005 (inactive) | -0.164 (inactive) | 0.083 (inactive) | 0.016 (inactive) | -0.241 (inactive) | 0.178 (inactive) | 0.065 (inactive) | -0.042 (inactive) | -0.057 (inactive)
20 | PMPCA (UniProt Q10713) | 0.016 (inactive) | -0.008 (inactive) | -0.029 (inactive) | 0.057 (inactive) | -0.155 (inactive) | 0.097 (inactive) | -0.003 (inactive) | -0.015 (inactive) | -0.034 (inactive) | 0.055 (inactive)
21 | PIP4K2B (UniProt P78356) | 0.254 (inactive) | 0.01 (inactive) | 0.856 (active) | 0.005 (inactive) | -0.149 (inactive) | 0.033 (inactive) | -0.034 (inactive) | -0.014 (inactive) | -0.11 (inactive) | 0.065 (inactive)
22 | PLCL1 (UniProt Q15111) | -0.007 (inactive) | 0.31 (inactive) | 0.08 (inactive) | 0.125 (inactive) | -0.329 (inactive) | -0.102 (inactive) | 0.089 (inactive) | 0.365 (inactive) | -0.086 (inactive) | -0.193 (inactive)
23 | PDCD4 (UniProt Q53EL6) | -0.043 (inactive) | -0.05 (inactive) | 0.271 (inactive) | -0.042 (inactive) | -0.091 (inactive) | -0.194 (inactive) | -0.015 (inactive) | -0.046 (inactive) | -0.123 (inactive) | -0.17 (inactive)
24 | PCGF2 (UniProt P35227) | -0.077 (inactive) | -0.101 (inactive) | -0.164 (inactive) | -0.036 (inactive) | 0 (inactive) | -0.095 (inactive) | 0.065 (inactive) | -0.075 (inactive) | -0.119 (inactive) | 0.107 (inactive)
25 | POMK (UniProt Q9H5K3) | 0.046 (inactive) | -0.036 (inactive) | -0.042 (inactive) | 0.032 (inactive) | -0.024 (inactive) | -0.23 (inactive) | 0.027 (inactive) | 0.094 (inactive) | -0.009 (inactive) | 0.042 (inactive)
26 | PRPF4B (UniProt Q13523) | -0.126 (inactive) | -0.015 (inactive) | -0.263 (inactive) | -0.001 (inactive) | 0.138 (inactive) | -0.029 (inactive) | 0.077 (inactive) | 0.099 (inactive) | -0.006 (inactive) | -0.209 (inactive)
27 | PMM1 (UniProt Q92871) | -0.06 (inactive) | 0.039 (inactive) | -0.011 (inactive) | -0.024 (inactive) | 0.014 (inactive) | 0.187 (inactive) | 0.019 (inactive) | -0.037 (inactive) | 0.02 (inactive) | 0.049 (inactive)
28 | PJA2 (UniProt O43164) | 0.061 (inactive) | 0.023 (inactive) | 0.091 (inactive) | -0.004 (inactive) | -0.02 (inactive) | -0.013 (inactive) | 0.169 (inactive) | -0.005 (inactive) | 0.05 (inactive) | -0.308 (active)
29 | PRKD2 isoform 3 (UniProt Q9BZL6) | -0.046 (inactive) | -0.057 (inactive) | -1.03 (active) | 0.089 (inactive) | -0.302 (inactive) | -0.216 (inactive) | 0.074 (inactive) | 0.056 (inactive) | 0.192 (inactive) | -0.087 (inactive)
30 | PSPC1 (UniProt Q8WXF1) | -0.097 (inactive) | 0.002 (inactive) | -0.201 (inactive) | -0.012 (inactive) | -0.024 (inactive) | -0.18 (inactive) | 0.048 (inactive) | -0.02 (inactive) | -0.042 (inactive) | 0.15 (inactive)
31 | PTGR2 (UniProt Q8N8N7) | 0 (inactive) | 0.321 (inactive) | -0.328 (inactive) | -0.016 (inactive) | -0.042 (inactive) | 0.121 (inactive) | 0.001 (inactive) | 0.074 (inactive) | 0.005 (inactive) | 0.011 (inactive)
32 | PPOX (UniProt P50336) | 0.095 (inactive) | 0.136 (inactive) | -0.151 (inactive) | 0.077 (inactive) | 0.187 (inactive) | -0.217 (inactive) | -0.008 (inactive) | -0.039 (inactive) | -0.095 (inactive) | -0.009 (inactive)
33 | PFDN1 (UniProt O60925) | -0.187 (inactive) | -0.119 (inactive) | -0.002 (inactive) | -0.141 (inactive) | -0.031 (inactive) | 0.062 (inactive) | -0.13 (inactive) | -0.175 (inactive) | -0.021 (inactive) | 0.254 (inactive)
34 | PXK (UniProt Q7Z7A4) | 0.032 (inactive) | 0.042 (inactive) | -0.012 (inactive) | 0.1 (inactive) | -0.023 (inactive) | -0.201 (inactive) | 0.037 (inactive) | 0.012 (inactive) | -0.024 (inactive) | 0.057 (inactive)
